# Compound activity from PubChem.
# Compounds with a hit are over-represented: about 1.1% of the library has one in this group of screens.
# mIDH1 inhibitor – inhibitors of human mutant IDH1 R132H. IDH1-R132H enzyme, NADPH consumption, diaphorase/resazurin fluorescence. O75874. 390,000 tested, 0.093% active. Potency, µM (highest dose often 76.6 µM), for the others: top-dose activity change, negative = inhibition, most hits filed as inhibitors. AID 602179; note: % is set by controls: 0 for no effect and ±100 for the full control effect; nearly all actives have a fitted effect of over 65% in size
#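 IDH1-R132H (0.5 ug/mL dispensed) in pH 7.5 Tris buffer was preincubated 30 min with compound, then given a substrate mix of 0.016 mM NADPH and 2 mM alpha-KG for 80 min at room temperature; remaining NADPH was read by diaphorase/resazurin fluorescence.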
# NPSR antag – blocks cAMP signaling of the human neuropeptide S receptor | Q6W5P4 | CHO-NPSR cells, cAMP TR-FRET, antagonist mode | Potency, µM (series often up to 38.3 µM), for the others: at the top dose activity change, negative = inhibition, usual class: inhibitors | 220,000 tested, 1% active; note: % is set by controls: 0 for no effect and ±100 for the full control effect; nearly all actives have a fitted effect of over 50% in size
# Target sequence (Q6W5P4 whole entry, looked up): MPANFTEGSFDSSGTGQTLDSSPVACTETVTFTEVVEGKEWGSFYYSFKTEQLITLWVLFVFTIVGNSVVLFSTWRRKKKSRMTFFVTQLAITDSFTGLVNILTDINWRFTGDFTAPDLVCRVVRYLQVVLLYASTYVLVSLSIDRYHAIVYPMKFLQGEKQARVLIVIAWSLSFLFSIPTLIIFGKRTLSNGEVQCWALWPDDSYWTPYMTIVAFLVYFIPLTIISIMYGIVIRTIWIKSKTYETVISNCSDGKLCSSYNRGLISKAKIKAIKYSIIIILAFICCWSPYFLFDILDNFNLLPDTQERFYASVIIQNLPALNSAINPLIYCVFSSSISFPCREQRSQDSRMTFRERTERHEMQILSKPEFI
# A-T KAP1 phos – candidate therapy for ataxia-telangiectasia | F2112 A-T fibroblasts, KAP-1 phosphorylation AlphaLISA; neocarzinostatin DNA damage 30 min before lysis | Potency, µM (doses to about 57.5 µM), for inactives: at the highest dose activation, most hits filed as activators | 320,000 tested, 0.19% active | AID 485349; note: % of control where 0% means no effect; nearly all actives have a fitted effect of over 45% in size
#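 hTERT-immortalized A-T patient fibroblasts (F2112), 500 cells/well in OPTI-MEM, 1% FBS, got compounds for 60 min, then NCS for 30 min at 37C. Lysates were then assayed for phospho-KAP-1 by AlphaLISA (anti-pKAP1 donor, anti-KAP1 acceptor beads), 6 hr at 25C.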
# HTT aggregate – mutant huntingtin aggregation inhibition. PC12 HttQ103-GFP aggregates, Acumen cytometry, 40 h. 220,000 tested, 1.1% active. AID 1688. Potency, µM (doses to about 46.1 µM), without a hit: top-dose activity change, negative = inhibition, usual class: inhibitors; note: % is set by controls: 0 for no effect and ±100 for the full control effect; nearly all actives have a fitted effect of over 60% in size
#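 Aggregates are detected as GFP objects 1–25 µm with signal 6 STDEV over background in lysates of induced PC12 cells. These carry Huntingtin exon 1 with 103 glutamines fused to GFP under an ecdysone promoter; compounds titrated.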
# HTT cytoprotect – protects HTT-Q103 PC12 cells, measured by ATP | Potency, µM (series often up to 56.4 µM), inactives show cytoprotection (ATP increase), usual class: activators | 230,000 tested, 0.14% active | AID 1471 | PC12 HTT-Q103 induced, cytoprotection, ATP luminescence, 40 h; note: % of control where 0% means no effect; nearly all actives have a fitted effect of over 45% in size
#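 Readout: ATPlite luminescence (ATP level). Model: stable PC12, inducible Htt exon1 Q103-GFP. Inducer: tebufenozide, 100 nM final. Compounds: dose series. No G418 in medium.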
# An asterisk follows results filed as active; u = inconclusive; x = not tested or not shown; ! = repeats disagree; [ ] = dose if it differs, or a comment. Calls come from the whole dose curve; as a rule, active = well fitted curve in the direction sought with a large enough effect; inconclusive = small, poorly fitted or top-dose-only effect, or another doubt; inactive = no such curve, though single readings can be large; an effect the other way counts as inactive or inconclusive. Potency is the fitted concentration of half-maximal effect.
SMILES,mIDH1 inhibitor,NPSR antag,A-T KAP1 phos,HTT aggregate,HTT cytoprotect
CCC(NC(=O)Nc1cc(OC)ccc1OC)c1c(-n2cccc2)sc2c1CCN(CC)C2 (configuration not stated),-19.2%,x,x,x,x
COc1ccccc1NC(=O)CSc1nc2ncccc2[nH]1,6.6%,-12.1%[46.1 µM],0.3%,2.7%,3.1%[10 µM]
Cc1ccc(OCCCCN2CCc3ccccc3C2)c(C)c1,1.4%,x,35.5µM*,x,x
C/C(=N\O)c1cccc[n+]1Cc1ccccc1,x,x,x,x,8.4%[10 µM]
CCc1ccc(S(=O)(=O)/N=C2/C=C(Sc3ncn[nH]3)C(=O)c3ccccc32)cc1,20.3%,10µM*,-7.7%,3.55µM*,-80.0%[10 µM]
CCOC(=O)c1c(C)n(-c2ccc(C)cc2)c2c(C(C(C)=O)C(=O)O)c(Br)c(O)c(O)c12 (configuration not stated),4.1%,10µM*,17.2%,12.6µM*,u
CC(C)n1c(NCc2ccccc2O)nc2ccccc21,0.0%,x,3.9%,x,x
COc1cc2c(C#N)c(N3CCN(c4ccccc4OC)CC3)nc(N)c2c(N)n1,0.1%,0.1%[46.1 µM],3.4%,11.2µM*,12.7%[10 µM]
Cc1ccc(F)cc1NC(=O)Cn1c(=O)nc(-c2ccccc2F)c2cc(Cl)ccc21,-11.2%,x,x,x,x
CCCCN(CC)S(=O)(=O)c1ccc(C(=O)N(CCCN(C)C)c2nc3cc(C)cc(C)c3s2)cc1,11.3%,10µM*,-0.2%,u,x
CCCS(=O)(=O)N1CCC(C(=O)NCCCN(CC)c2cccc(C)c2)CC1,1.7%,-7.1%[46.1 µM],-4.1%,31.6µM*,x
CCCCS(=O)(=O)N1CCc2nc(-c3ccccc3)c3c(c2C1)CO[C@@H](C)C3,x,x,x,x,-7.4%[10 µM]
Cc1cn([C@H]2C=C[C@H](CO)O2)c(=O)[nH]c1=O,x,x,x,x,0.8%[1.9 µM]
CCO[P@]1(=O)OC[C@@H]2O[C@H](n3cnc4c(N)ncnc43)[C@H](O)[C@@H]2O1,x,x,x,x,-12.6%[10 µM]
N#Cc1ccccc1-c1ccc2ncnc(NCc3cccs3)c2c1,x,x,x,x,-33.2%
CC(C)NC(=O)CSc1nc(-c2cccs2)cc(-c2ccccc2)c1C#N,4.0%,10µM*,x,-6.4%,10.9%[1.9 µM]
O=C(Cn1c(=O)nc(-c2ccccc2)c2ccccc21)NCc1ccccc1Cl,0.0%,x,x,x,x
O=C(Nc1cccc(C(F)(F)F)c1)Nc1ccc(N2CCCC2)c(S(=O)(=O)Nc2ccccc2Cl)c1,2.4%,10µM*,5.2%,u,-47.7%[10 µM]
CCOc1ccc(NC(=S)Nc2ccc3nsnc3c2)cc1,9.8%,10µM*,32.2%,3.55µM*,x
O=c1cc(-c2ccc(O)cc2)oc2cc(O)cc(O)c12,-13.5%,25.1µM*,x,x,u
COc1ccc(/C=C2\N=C(c3ccccc3)N(c3ccc(C(=O)O)cc3)C2=O)cc1OC,-22.4%,12.6µM*,-6.3%,-7.4%[9.22 µM],9.9%[10 µM]
CNC(=O)Cn1c(=O)c2cccn2c2ccc(F)cc21,-15.0%,x,x,x,x
Brc1cc(Br)c2ncnc(N3CCCCC3)c2c1,6.0%,7.94µM*,6.2%,11.2µM*,-8.4%[0.074 µM]
O=C(c1ccncc1)N1CCc2ccccc2C1,-7.6%,x,15.3%,x,x
CC(=O)Oc1ccc(C2=NN(c3ccccc3)C(c3ccccc3)C2)cc1 (configuration not stated),1.9%,x,35.5µM*,x,x
SMILES,mIDH1 inhibitor,NPSR antag,A-T KAP1 phos,HTT aggregate,HTT cytoprotect
c1coc(CNc2nc3nonc3nc2NCc2ccco2)c1,4.7%,-4.5%[46.1 µM],7.5%,11.2µM*,-10.3%[10 µM]
C=CCn1c(SCC(=O)Nc2ccc(N3CCOCC3)cc2)nnc1-c1ccco1,1.9%,x,25.1µM*,x,x
C[C@@H](CCC[C@@H]1SC[C@H]2NC(=O)N[C@H]12)C(=O)O,x,x,x,x,-9.6%[10 µM]
Clc1ccc(N2N=C(c3cccs3)CC2c2ccco2)cc1 (configuration not stated),4.6%,7.1%[46.1 µM],22.4µM*,11.4%,23.8%
CS(=O)(=O)n1nc(-c2ccc(Cl)cc2)nc1N,2.8%,-6.8%,-5.7%,17.7%[9.22 µM],16.4%[10 µM]
CCCCCCC(C)n1[nH]c(=O)c2c(C)cc(=O)[nH]c21 (configuration not stated),6.5%,-12.8%[46.1 µM],-9.5%,11.2µM*,-29.9%[0.074 µM]
